In PubChem BioAssay (NCATS) one finds Potency data, which are given here for 22 compounds.

Records with an inconclusive call do not appear. Active and inactive are the calls of the source. The call rests on the fitted dose curve; in most records, active means well fitted inhibition curve with a large enough effect; inconclusive means small, poorly fitted or top-dose-only effect; inactive means flat fitted curve, though single readings scatter. Starred links: 1 amine or outer side, 2 acyl side, 3 side chain; linkers in the order of their positions; H or OH if unused. Positions of bridges follow the written chain, without caps; N, C: chain ends. Non-standard residues stand in square brackets, D forms with d. Residues, ends and D or L forms follow the SMILES beside them. Chains are numbered I, II in the order given. *: point of attachment. Actinocin(9to1) = Cc1c2oc3c(C)ccc(C(=O)[*:1])c3nc-2c(C(=O)[*:2])c(N)c1=O; NMeV = CN[CH](C(=O)O)C(C)C; Cbz = O=C(OCc1ccccc1)*; Sar = CNCC(=O)O

Assay in all cases: qHTS assay to identify novel small-molecules to repurpose for Merkel cell carcinoma treatment (AID 1296009); further: nearly all actives have a fitted effect of over 60% in size
What all share (details): MCC and control cell lines, CellTiter-Glo viability, 72 h; series mostly up to 46 µM

Assay [1] deals with MCC-13. In a few lines: (§1)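 CellTiter-Glo luminescence after 72 hr compound exposure at 37 degree celsius gave cell viability. Libraries NPC and MIPE were run as 8- and 11-point dose responses; RLUs normalized to DMSO (negative) and no-cell (cytotoxicity) controls.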
For assay [2], the system named is MCC-26. The method, boiled down:
as §1

Assay [3] relates to MKL-1. The method, boiled down: as §1
Assay [4] has as its system MKL-2. In a few lines: as §1
The test system of assay [5] is UISO. In a few lines:
as §1

Assay [6] concerns WaGa. The method, boiled down:
as §1
Potency means the concentration at half of the fitted maximal effect.

For the compound `O=C1NC(=O)C(=Cc2ccc3nccc(-c4ccncc4)c3c2)S1`, the Potency was 1870 nM (active) in assay [1]; 2960 nM (active) in assay [2]; 1480 nM (active) in assay [3]; 469 nM (active) in assay [4]; 743 nM (active) in assay [5]; 833 nM (active) in assay [6].

Regarding `C#C[C@]1(O)CC[C@@H]2[C@@H]3CCC4=CC(=O)CC[C@@H]4[C@H]3CC[C@@]21CC`, the Potency entry in assay [1], in assay [2], in assay [3], in assay [4], in assay [5] and in assay [6] was “inactive” throughout.

Take `C[C@@H]1CC[C@@]2(OC1)OC1CC3C4CC=C5CC(O)CCC5(C)C4CCC3(C)C1[C@@H]2C` (some centres not stated): the Potency entry in assay [1], in assay [2], in assay [3], in assay [4], in assay [5] and in assay [6] was “inactive” in each case.

In the case of `C=C[C@@H]1CN2CCC1C[C@H]2[C@H](O)c1ccnc2ccc(OC)cc12` (some centres not stated), the Potency result in assay [1], in assay [2], in assay [3], in assay [4], in assay [5] and in assay [6] was “inactive” throughout.

Consider `CC(C)C[C@@H](C=O)NC(=O)[C@H](CC(C)C)NC(=O)[C@H](CC(C)C)NC(=O)OCc1ccccc1` (Cbz-Leu-Leu-Leu-aldehyde), for which the Potency in assay [1] was 2640 nM (active); in assay [2], 2350 nM (active); in assay [3], 935 nM (active); in assay [4], 743 nM (active); in assay [5] it was 1180 nM (active); in assay [6], 935 nM (active).

Consider `COC(=O)C1C2CC3c4[nH]c5cc(OC)ccc5c4CCN3CC2CC(OC(=O)c2cc(OC)c(OC)c(OC)c2)C1OC` (configuration not stated), for which the Potency entry in assay [1], in assay [2], in assay [3], in assay [4], in assay [5] and in assay [6] was “inactive” throughout.

On to `CC(C(C)N1CC(=O)NC(=O)C1)N1CC(=O)NC(=O)C1` (configuration not stated), for which the Potency entry in assay [1], in assay [2], in assay [3], in assay [4], in assay [5] and in assay [6] was “inactive” in each case.

`Cn1cc(C[C@@H](N)C(=O)O)c2ccccc21`: the Potency result in assay [1], in assay [2], in assay [3], in assay [4], in assay [5] and in assay [6] was “inactive” in each case.

On to `O=C1NC(O)CCN1[C@@H]1O[C@H](CO)[C@H](O)[C@H]1O` (some centres not stated), for which the Potency result in assay [1], in assay [2], in assay [3], in assay [4], in assay [5] and in assay [6] was “inactive” in each case.

As for `CC[C@H](CC[C@@H](C)[C@H]1CC[C@H]2[C@@H]3CC=C4C[C@@H](O)CC[C@]4(C)[C@@H]3CC[C@]12C)C(C)C`, the Potency entry in assay [1], in assay [2], in assay [3], in assay [4], in assay [5] and in assay [6] was “inactive” throughout.

As for `Cc1c2oc3c(C)ccc(C(=O)NC4C(=O)NC(C(C)C)C(=O)N5CCCC5C(=O)N(C)CC(=O)N(C)C(C(C)C)C(=O)OC4C)c3nc-2c(C(=O)NC2C(=O)NC(C(C)C)C(=O)N3CCCC3C(=O)N(C)CC(=O)N(C)C(C(C)C)C(=O)OC2C)c(N)c1=O` (configuration not stated) (I: TVP[Sar][NMeV] / II: TVP[Sar][NMeV]; ester I:1-I:C, II:1-II:C; linker I:N-II:N via Actinocin(9to1); configuration not given here), the Potency entry in assay [1], in assay [2], in assay [3], in assay [4], in assay [5] and in assay [6] was “inactive” each time.

With `CCCCCCCCCCCCCCCC(=O)OC[C@@H](NC(=O)C(Cl)Cl)[C@H](O)c1ccc([N+](=O)[O-])cc1`, the Potency entry in assay [1], in assay [2], in assay [3], in assay [4], in assay [5] and in assay [6] was “inactive” in each case.

As to `NC1=N[C@H]2[C@H](CS[C@H]2CCCCC(=O)O)N1`, the Potency result in assay [1], in assay [2], in assay [3], in assay [4], in assay [5] and in assay [6] was “inactive” each time.

As to `C[C@H](NC(=O)[C@@H](O)c1cc(F)cc(F)c1)C(=O)N[C@@H]1C(=O)N(C)c2ccccc2-c2ccccc21`, the Potency result in assay [1], in assay [2], in assay [3], in assay [4], in assay [5] and in assay [6] was “inactive” in each case.

Consider `C[C@@H](Cc1cc2c(c(C(N)=O)c1)N(CCCO)CC2)NCCOc1ccccc1OCC(F)(F)F`, for which the Potency result in assay [1], in assay [2], in assay [3], in assay [4], in assay [5] and in assay [6] was “inactive” in each case.

With `CCOC(=O)C=C[C@H](C[C@@H]1CCNC1=O)NC(=O)[C@@H](CC(=O)[C@@H](NC(=O)c1cc(C)on1)C(C)C)Cc1ccc(F)cc1`, the Potency result in assay [1], in assay [2], in assay [3], in assay [4], in assay [5] and in assay [6] was “inactive” in each case.

Turning to `CON=C(C(=O)N[C@@H]1C(=O)N2C(C(=O)O)=C(Cn3ccc(=N)n3CCO)CS[C@H]12)c1csc(N)n1`, the Potency result in assay [1], in assay [2], in assay [3], in assay [4], in assay [5] and in assay [6] was “inactive” each time.

Turning to `CC(C)(C)[N+]([O-])=Cc1ccc(S(=O)(=O)O)cc1S(=O)(=O)O`, the Potency result in assay [1], in assay [2], in assay [3], in assay [4], in assay [5] and in assay [6] was “inactive” each time.

As to `CC(C)OC(=O)[C@H](C)N[P@](=O)(OC[C@H]1O[C@@H](n2ccc(=O)[nH]c2=O)[C@](C)(F)[C@H]1O)Oc1ccccc1`, the Potency entry in assay [1], in assay [2], in assay [3], in assay [4], in assay [5] and in assay [6] was “inactive” throughout.

Take `C=C1C[C@@]2(O)O[C@@]3(C[C@H]2C(C)C)[C@H](C)CC[C@H]13`: the Potency entry in assay [1], in assay [2], in assay [3], in assay [4], in assay [5] and in assay [6] was “inactive” in each case.

For `CC(=O)OCC(=O)[C@@]12N=C(C)O[C@H]1C[C@H]1[C@@H]3CCC4=CC(=O)C=C[C@]4(C)[C@@H]3[C@@H](O)C[C@@]12C`, the Potency result in assay [1], in assay [2], in assay [3], in assay [4], in assay [5] and in assay [6] was “inactive” each time.

With `C[C@H](NCc1ccc2c(c1)nc(NC(=O)c1ccc(-c3cn[nH]c3)s1)n2CCc1ccccc1)C(C)(C)C`, the Potency is 10500 nM (active) in assay [1]; 10500 nM (active) in assay [2]; 2350 nM (active) in assay [3]; 5900 nM (active) in assay [4]; 6620 nM (active) in assay [5]; 4690 nM (active) in assay [6].
